PubChem BioAssay AID1159580 (chemical genetic matrix, 2015)
About 2,000 (36%) of roughly 5,500 compounds were called active. Inconclusive results (about 18%) are left out. Rule as the data show it: active = normalized growth mostly below about 0.91 (no sharp cut-off); inconclusive = no clear call, values can overlap the other calls; inactive = mostly above about 0.92. The list shows a part of the results.

Assay: chemical genetic growth profiling, strain panel (AID 1159580);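 also: tested at 20 µM; growth read once vehicle control cultures reached saturation at 30 °C; 1 = growth at the plate median or of vehicle wells; lower values mean less growth of the strain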
Details: growth OD

Measured: normalized growth

O=c1oc2cc(O)ccc2s1
inactive: S. cerevisiae deletion strains, locus YJR043C, strain POL32, active compounds read low 0.962 | S. cerevisiae deletion strains, locus YJR075W, strain HOC1, active compounds read low 0.958 | S. cerevisiae deletion strains, locus YKL009W, strain mrt4, active compounds read low 0.952 | S. cerevisiae deletion strains, locus YKL068W, active compounds read low 0.995 | S. cerevisiae deletion strains, locus YKL085W, strain MDH1 (second series), active compounds read low 0.975 | S. cerevisiae deletion strains, locus YKL085W, strain MDH1, active compounds read low 0.975 | S. cerevisiae deletion strains, locus YKL160W, strain elf1, active compounds read low 0.99 | S. cerevisiae deletion strains, locus YKL190W, strain CNB1, active compounds read low 1 | S. cerevisiae deletion strains, locus YKR026C, strain gcn3, active compounds read low 1.01 | S. cerevisiae deletion strains, locus YKR091W, strain srl3, active compounds read low 1.01 | S. cerevisiae deletion strains, locus YLL001W, strain dnm1, active compounds read low 0.974 | S. cerevisiae deletion strains, locus YLL026W, active compounds read low 0.99 | S. cerevisiae deletion strains, locus YLL041C, strain sdh2, active compounds read low 1.02 | S. cerevisiae deletion strains, locus YLR027C, strain aat2, active compounds read low 0.983 | S. cerevisiae deletion strains, locus YLR039C, strain RIC1, active compounds read low 0.909 | S. cerevisiae deletion strains, locus YLR058C, strain SHM2, active compounds read low 0.983 | S. cerevisiae deletion strains, locus YLR102C, strain apc9, active compounds read low 0.963 | S. cerevisiae deletion strains, locus YLR221C, strain rsa3, active compounds read low 0.971 | S. cerevisiae deletion strains, locus YLR258W, strain gsy2, active compounds read low 1 | S. cerevisiae deletion strains, locus YLR262C, strain YPT6 (second series), active compounds read low 0.965 | S. cerevisiae deletion strains, locus YLR262C, strain YPT6, active compounds read low 0.981 | S. cerevisiae deletion strains, locus YLR268W, strain sec22, active compounds read low 0.903 | S. cerevisiae deletion strains, locus YLR320W, strain mms22, active compounds read low 0.962 | S. cerevisiae deletion strains, locus YLR330W, strain CHS5, active compounds read low 0.982 | S. cerevisiae deletion strains, locus YLR342W, strain FKS1 (second series), active compounds read low 0.956 | S. cerevisiae deletion strains, locus YLR342W, strain FKS1, active compounds read low 1 | S. cerevisiae deletion strains, locus YLR357W, strain rsc2, active compounds read low 0.995 | S. cerevisiae deletion strains, locus YLR370C, strain arc18, active compounds read low 0.999 | S. cerevisiae deletion strains, locus YLR371W, strain rom2, active compounds read low 0.965 | S. cerevisiae deletion strains, locus YLR384C, strain iki3, active compounds read low 1.02 | S. cerevisiae deletion strains, locus YLR418C, strain cdc73, active compounds read low 0.929 | S. cerevisiae deletion strains, locus YML016C, strain PPZ1, active compounds read low 0.98 | S. cerevisiae deletion strains, locus YML120C, strain ndi1, active compounds read low 0.994 | S. cerevisiae deletion strains, locus YML124C, strain tub3, active compounds read low 0.962 | S. cerevisiae deletion strains, locus YMR058W, strain fet3, active compounds read low 0.967 | S. cerevisiae deletion strains, locus YMR078C, strain ctf18, active compounds read low 0.95 | S. cerevisiae deletion strains, locus YMR129W, active compounds read low 1 | S. cerevisiae deletion strains, locus YMR205C, strain PFK2, active compounds read low 0.969 | S. cerevisiae deletion strains, locus YMR223W, strain ubp8, active compounds read low 0.96 | S. cerevisiae deletion strains, locus YMR231W, strain pep5, active compounds read low 1.03 | S. cerevisiae deletion strains, locus YMR263W, strain SAP30, active compounds read low 0.956 | S. cerevisiae deletion strains, locus YMR307W, strain GAS1, active compounds read low 0.946 | S. cerevisiae deletion strains, locus YNL067W, strain RPL9B, active compounds read low 0.926 | S. cerevisiae deletion strains, locus YNL071W, strain lat1, active compounds read low 1.01 | S. cerevisiae deletion strains, locus YNL128W, strain TEP1, active compounds read low 0.962 | S. cerevisiae deletion strains, locus YNL153C, strain GIM3, active compounds read low 0.948 | S. cerevisiae deletion strains, locus YNL209W, strain ssb2, active compounds read low 1 | S. cerevisiae deletion strains, locus YNL233W, strain BNI4, active compounds read low 0.955 | S. cerevisiae deletion strains, locus YNL248C, strain rpa49, active compounds read low 1.04 | S. cerevisiae deletion strains, locus YNL250W, strain rad50, active compounds read low 0.941 | S. cerevisiae deletion strains, locus YNL271C, strain bni1, active compounds read low 0.939 | S. cerevisiae deletion strains, locus YNL298W, strain CLA4, active compounds read low 0.917 | S. cerevisiae deletion strains, locus YNL307C, strain MCK1, active compounds read low 0.959 | S. cerevisiae deletion strains, locus YNL322C, strain KRE1 (second series), active compounds read low 1.01 | S. cerevisiae deletion strains, locus YNL322C, strain KRE1, active compounds read low 0.99 | S. cerevisiae deletion strains, locus YNR049C, strain mso1, active compounds read low 0.999 | S. cerevisiae deletion strains, locus YNR052C, strain pop2, active compounds read low 0.966 | S. cerevisiae deletion strains, locus YOL006C, strain TOP1, active compounds read low 0.908 | S. cerevisiae deletion strains, locus YOL012C, strain htz1 1.09 | S. cerevisiae deletion strains, locus YOL147C, strain pex11, active compounds read low 0.964 | S. cerevisiae deletion strains, locus YOR001W, strain rrp6, active compounds read low 0.994 | S. cerevisiae deletion strains, locus YOR061W, strain CKA2, active compounds read low 0.984 | S. cerevisiae deletion strains, locus YOR069W, strain VPS5, active compounds read low 0.984 | S. cerevisiae deletion strains, locus YOR070C, strain gyp1, active compounds read low 1.01 | S. cerevisiae deletion strains, locus YOR080W, strain dia2, active compounds read low 1.02 | S. cerevisiae deletion strains, locus YOR083W, strain WHI5, active compounds read low 0.931 | S. cerevisiae deletion strains, locus YOR106W, strain vam3, active compounds read low 0.972 | S. cerevisiae deletion strains, locus YOR136W, strain idh2, active compounds read low 0.972 | S. cerevisiae deletion strains, locus YOR144C, strain elg1, active compounds read low 0.966 | S. cerevisiae deletion strains, locus YOR184W, strain ser1, active compounds read low 0.91 | S. cerevisiae deletion strains, locus YOR265W, strain rbl2, active compounds read low 0.994 | S. cerevisiae deletion strains, locus YOR270C, strain vph1, active compounds read low 0.943 | S. cerevisiae deletion strains, locus YOR290C, strain snf2, active compounds read low 0.992 | S. cerevisiae deletion strains, locus YOR316C, strain cot1, active compounds read low 0.968 | S. cerevisiae deletion strains, locus YPL051W, strain arl3, active compounds read low 0.999 | S. cerevisiae deletion strains, locus YPL055C, strain LGE1, active compounds read low 1 | S. cerevisiae deletion strains, locus YPL078C, strain atp4, active compounds read low 0.987 | S. cerevisiae deletion strains, locus YPL106C, strain sse1, active compounds read low 1.02 | S. cerevisiae deletion strains, locus YPL240C, strain hsp82, active compounds read low 1.02 | S. cerevisiae deletion strains, locus YPL241C, strain CIN2, active compounds read low 0.989 | S. cerevisiae deletion strains, locus YPR119W, strain clb2, active compounds read low 0.967 | S. cerevisiae deletion strains, locus YPR141C, strain kar3, active compounds read low 0.933 | S. cerevisiae deletion strains, locus YPR163C, strain tif3, active compounds read low 0.965 | S. cerevisiae deletion strains, locus YPR167C, strain met16, active compounds read low 0.965 | S. cerevisiae strains, strain wild type, active compounds read low 0.978
active: S. cerevisiae deletion strains, locus YKR001C, strain vps1, active compounds read low 0.894 | S. cerevisiae deletion strains, locus YML032C, strain rad52, active compounds read low 0.858 | S. cerevisiae deletion strains, locus YMR125W, strain sto1, active compounds read low 1.12 [resistant] | S. cerevisiae deletion strains, strain wtn01, active compounds read low 0.876
